# Measured values published in PubChem BioAssay AID488969 (Vanderbilt High Throughput Screening Facility, 2010).
# In all, about 110,000 compounds were measured (“z-score”: median about -0.1, highest 2% from about 2 on). This is one part of a sample in which the highest values are shown more often than they occur. Active and inactive are the calls of the source.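 How the source made its calls: active means z-score in the third read window above 3 or below -3; inactive means the rest.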
# Molecular target: Metabotropic glutamate receptor 8 (Rattus norvegicus) (UniProt P70579)
# Sequence (P70579 whole entry, looked up): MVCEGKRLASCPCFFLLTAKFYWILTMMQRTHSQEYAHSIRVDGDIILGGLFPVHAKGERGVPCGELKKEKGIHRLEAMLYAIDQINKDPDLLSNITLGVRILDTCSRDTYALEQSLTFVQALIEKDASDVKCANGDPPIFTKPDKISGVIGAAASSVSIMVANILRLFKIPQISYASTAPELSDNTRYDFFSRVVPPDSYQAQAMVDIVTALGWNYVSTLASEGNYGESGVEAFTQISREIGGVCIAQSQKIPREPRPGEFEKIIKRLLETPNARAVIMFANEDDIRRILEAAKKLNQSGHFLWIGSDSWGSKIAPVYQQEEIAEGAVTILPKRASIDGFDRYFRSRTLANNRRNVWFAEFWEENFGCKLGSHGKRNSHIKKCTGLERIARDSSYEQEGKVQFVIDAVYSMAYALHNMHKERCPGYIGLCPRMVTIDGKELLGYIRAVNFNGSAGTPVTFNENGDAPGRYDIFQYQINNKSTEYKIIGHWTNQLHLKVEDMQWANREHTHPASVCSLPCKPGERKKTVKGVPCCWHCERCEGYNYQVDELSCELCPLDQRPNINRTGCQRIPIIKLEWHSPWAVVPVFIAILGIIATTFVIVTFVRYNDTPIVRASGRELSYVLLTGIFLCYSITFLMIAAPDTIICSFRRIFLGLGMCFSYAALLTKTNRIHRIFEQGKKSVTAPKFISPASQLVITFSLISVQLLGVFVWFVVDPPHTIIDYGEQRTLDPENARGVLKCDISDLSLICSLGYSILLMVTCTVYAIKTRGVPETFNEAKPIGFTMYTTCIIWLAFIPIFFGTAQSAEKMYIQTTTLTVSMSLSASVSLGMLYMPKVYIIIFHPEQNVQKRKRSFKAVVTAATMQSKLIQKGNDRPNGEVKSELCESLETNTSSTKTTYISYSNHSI
# Experiment: rat mGluR8 modulators via GIRK flux, primary screen, cell-based, thallium flux, HTS (AID 488969)
# Settings: HEK293 rat mGluR8, GIRK (G protein-gated inwardly rectifying potassium channel) thallium flux, FluoZin2; at 10 µM; stronger effect = higher value; submaximal glutamate (EC20) added with thallium
row,Structure (SMILES),z-score
1,COc1ccc(C(=O)CC(=O)C(=O)NCCc2cccc(C)c2)cc1,3.99 (active)
2,COc1ccc(-c2nnc(SC(C)C(=O)Nc3cccc(Cl)c3)o2)cc1 (stereo unspecified),-0.517
3,Cc1ccc(C(=O)NC(=S)NCC(=O)c2ccccc2)cc1,-0.021
4,COc1ccc(-c2nc(-c3cccc(C)c3)[nH]c(=O)c2C#N)cc1,-0.296
5,CC(c1ccccc1)n1c(SCC(=O)N2CC(=O)Nc3ccccc32)nc2ccccc2c1=O (stereo unspecified),4.74 (active)
6,Cc1cc(N2C(=O)CC(Cc3ccccc3)C2=O)no1 (stereo unspecified),-0.0586
7,CCOC(=O)c1c(C)n(-c2ccc(C)cc2)c2c(CC(C)=O)c(Br)c(OC)c(O)c12,-0.0818
8,O=S(=O)(N/N=C/c1cn(Cc2ccccc2)c2ccccc12)c1ccccc1,-0.216
9,Cc1c(NC(=O)Cn2cnc3c(=O)n(C)c(=O)n(C)c32)cccc1-c1nc2ccccc2o1,0.183
10,O=C1OCCC1Sc1nnc(-c2ccc(Cl)cc2)n1Cc1ccccc1 (stereo unspecified),-0.478
11,O=C(NC1CCCCC1)C(c1ccc(F)cc1)N(Cc1ccc2c(c1)OCO2)C(=O)c1cnsn1 (stereo unspecified),0.366
12,COc1ccc(CSc2nc(C)cc(=O)[nH]2)cc1Br,-1.02
13,CCCn1c(C)cc(/C=C(\C#N)C(=O)OCC(=O)Nc2ccc(OC)c(Cl)c2)c1C,-0.243
14,Cc1c(C)[n+](=O)c2c(n1[O-])CCC2,14.6 (active)
15,Cc1ccc(Nc2nnc(-c3ccncc3)s2)c(Br)c1,0.13
16,Cc1ccc2cccc(NC(=S)NC(=O)c3ccccc3)c2n1,1.02
17,CCCn1c(=N)n(CCOc2ccc(OC)cc2)c2ccccc21,3.04 (active)
18,N#Cc1c[nH]n2c(=O)c3c(nc12)CCCC3,-0.482
19,O=C(NC1CCCC1)C(c1cccnc1)N(C(=O)c1csnn1)C1CCCC1 (stereo unspecified),-0.145

row,Structure (SMILES),z-score
1,CC(C)OC(=O)c1c(N)n(CCCN2CCOCC2)c2nc3ccccc3nc12,-0.444
2,COc1ccc(-c2nnc(SC(C)C(=O)Nc3ccc4c(c3)OCCO4)o2)cc1 (stereo unspecified),1.65
3,CN1CCN(CCCNC(=O)c2ccc(CSCc3cccc(Cl)c3)o2)CC1,1.35
4,Cn1cccc1Cc1nnc(SCC(=O)NC2CCCC2)n1-c1ccc(F)cc1,2.33
5,O=C(CN1CCc2ccccc21)NC(=O)NCc1ccco1,0.562
6,O=C1OCCC1Sc1nnc(-c2ccccc2)o1 (stereo unspecified),-0.134
7,CN(C)S(=O)(=O)c1ccc(NC(=O)c2ccc(Br)o2)cc1,0.638
8,COc1cc(NC(=O)Cn2nnc(-c3ccncc3)n2)cc(OC)c1,0.284
9,O=C(CN1CCN(CC(=O)Nc2ccccn2)CC1)Nc1ccccn1,-0.212
10,CCc1cc(C(=O)N=Nc2c(O)[nH]c3ccc([N+](=O)[O-])cc23)c2ccccc2n1,-0.481
11,COc1ccc(NC(=S)NCCc2ccc(Cl)cc2)c(OC)c1,0.319
12,Oc1[nH]c2ccccc2c1N=Nc1ccccc1F,0.0754
13,Cc1ccc(-c2cnc(SCC(=O)N3CCCc4ccccc43)n2C)cc1,-0.31
14,CCN(CC)C(=O)CSCc1cnn(-c2ccccc2)c1-n1cccc1,0.216
15,CC(C)(C)SCCNC(=O)c1ccc(NS(C)(=O)=O)cc1,-0.0865
16,O=C(Nc1ccccc1)C(c1ccccc1)C1CCCC1 (stereo unspecified),-0.474
17,COc1ccc(-n2c(N)c(C(=O)NCc3cccnc3)sc2=S)cc1,0.463
18,CCN(CC)CCCn1c(=S)[nH]c2cc(Cl)ccc2c1=O,4.1 (active)
19,CN(C)C(=O)c1ccc(Oc2ccc(C(=O)N(C)C)cc2)cc1,2.6

row,Structure (SMILES),z-score
1,Cc1ccc(-n2c(Cc3cccn3C)nnc2SCC(=O)Nc2cc(C)on2)cc1,-0.345
2,COC(=O)c1cccc(-n2c(C)cc(C=O)c2C)c1,-0.0226
3,O=C(Nc1ccc(C(F)(F)F)cc1)c1cc(-c2cccnc2)nc2ccc(Br)cc12,-0.0141
4,CCCCn1nnc(NC(=S)NC(=O)c2ccc(-c3cccc(Cl)c3Cl)o2)n1,4.59 (active)
5,CCOC(=O)c1sc2ncnc(NCc3ccco3)c2c1C,14.7 (active)
6,CCN(CC)S(=O)(=O)c1cccc(S(=O)(=O)N2CCCCC2)c1,-0.121
7,Cc1ccc(C(=O)Oc2ccc(Cl)c3cccnc23)cc1[N+](=O)[O-],0.387
8,Cc1ccc(-n2c(N)c(C(=O)NCc3ccco3)sc2=S)cc1,-0.322
9,c1ccc(-c2csc3ncn4nnnc4c23)cc1,-0.177
10,N#CC1(Cc2ccc(Cl)cc2)c2ccccc2C=CN1C(=O)c1ccccc1 (stereo unspecified),-0.14
11,COc1ccccc1C(O)Cc1nc2ccccc2n1C (stereo unspecified),-0.393
12,Cc1ccccc1C(=O)NNC(=S)NC(=O)c1ccc(Cl)cc1Cl,4.35 (active)
13,COc1ccccc1CNC(=S)NCCc1ccccc1,-0.133
14,O=c1c2ccccc2nc(N/N=C/c2ccc(O)cc2)n1O,-0.0395
15,CC1CCCN(S(=O)(=O)c2ccc(C(=O)Nc3ccccc3-c3nc4ccccc4[nH]3)cc2)C1 (stereo unspecified),-0.205
16,CN1CCN(CC(=O)N2c3ccccc3C(C)(c3ccccc3)CC2(C)C)CC1 (stereo unspecified),3.59 (active)
17,CCOC(=O)c1cnc(SCC(=O)Nc2cc(OC)cc(OC)c2)nc1N,0.341
18,CCN(CC)c1ccc2cc(C=O)c(=O)oc2c1,17.6 (active)
